“And” between values parts separate entries of the source, which are not always exact repeats. Equal values may be shown once. Inconclusive results are not listed. The source made the active and inactive calls. Calls follow the shape of the dose curve; as a rule, active = well fitted curve in the direction sought with a large enough effect; inconclusive = small, poorly fitted or top-dose-only effect, or another doubt; inactive = no such curve, though single readings can be large; an effect the other way counts as inactive or inconclusive.
How the values were obtained:
[1] = tested on: CRL-7250; assay: Cytotoxic Profiling of Annotated Libraries Using Quantitative High-Throughput Screening (AID 1296008); details: Five cell lines viability, CellTiter-Glo ATP luminescence, 48-72 h; max response: stronger effect = lower value; also: nearly all actives have a fitted effect of over 60% in size; also: potency is read from the fitted curve at half-maximal effect
Method in brief: (§1)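 Compounds were pin-transferred onto cells and incubated 48 or 72 hr at 37 degree Celsius, 95% humidity. CellTiter-Glo was added, plates sat 10 min at room temperature, then ATP-coupled luminescence was imaged as the viability read-out.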

[2] = tested on: HEK293; assay: as above; details: Five cell lines viability, CellTiter-Glo ATP luminescence, 48-72 h; max response: stronger effect = lower value
Method in brief: as §1

[3] = tested on: HaCat; assay: as above; details: Five cell lines viability, CellTiter-Glo ATP luminescence, 48-72 h; max response: stronger effect = lower value
Method in brief: as §1

[4] = tested on: MKL-1; assay: qHTS assay to identify novel small-molecules to repurpose for Merkel cell carcinoma treatment (AID 1296009); details: MCC and control cell lines, CellTiter-Glo viability, 72 h; series mostly up to 46 µM; also: nearly all actives have a fitted effect of over 60% in size; also: potency is read from the fitted curve at half-maximal effect
Method in brief: (§2)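 Cells exposed to NPC (8-point) and MIPE (11-point) compound dilutions for 72 hr at 37 degree celsius; viability read by CellTiter-Glo luminescence, normalized to no-cell and DMSO in-plate controls.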

[5] = tested on: MKL-2; assay: as above; details: MCC and control cell lines, CellTiter-Glo viability, 72 h; series mostly up to 46 µM
Method in brief: as §2

[6] = tested on: WaGa; assay: as above; details: MCC and control cell lines, CellTiter-Glo viability, 72 h; series mostly up to 46 µM
Method in brief: as §2

[7] = tested on: NIH3T3; assay: Cytotoxic Profiling of Annotated Libraries Using Quantitative High-Throughput Screening (AID 1296008); details: Five cell lines viability, CellTiter-Glo ATP luminescence, 48-72 h; max response: stronger effect = lower value; also: nearly all actives have a fitted effect of over 60% in size; also: potency is read from the fitted curve at half-maximal effect
Method in brief: as §1

[8] = tested on: HEK293T; assay: qHTS assay to identify novel small-molecules to repurpose for Merkel cell carcinoma treatment (AID 1296009); details: MCC and control cell lines, CellTiter-Glo viability, 72 h; at 44.8 µM (top of the series) unless noted; also: nearly all actives have a fitted effect of over 60% in size; also: potency is read from the fitted curve at half-maximal effect
Method in brief: as §2

[9] = tested on: MCC-13; assay: as above; details: MCC and control cell lines, CellTiter-Glo viability, 72 h; series mostly up to 46 µM
Method in brief: as §2

[10] = tested on: MCC-26; assay: as above; details: MCC and control cell lines, CellTiter-Glo viability, 72 h; series mostly up to 46 µM
Method in brief: as §2

[11] = tested on: UISO; assay: as above; details: MCC and control cell lines, CellTiter-Glo viability, 72 h; series mostly up to 46 µM
Method in brief: as §2

[12] = tested on: KB-3-1; assay: Cytotoxic Profiling of Annotated Libraries Using Quantitative High-Throughput Screening (AID 1296008); details: Five cell lines viability, CellTiter-Glo ATP luminescence, 48-72 h; max response: stronger effect = lower value; also: nearly all actives have a fitted effect of over 60% in size; also: potency is read from the fitted curve at half-maximal effect
Method in brief: as §1

[13] = tested on: C33A; assay: Primary qHTS to identify gynecologic anti-cancer compounds using libraries of approved drugs and bioactive compounds (AID 1345084); details: Gynecologic cancer cell panel viability, ATPlite luminescence, 48 h; series mostly up to 57.5 µM; also: nearly all actives have a fitted effect of over 55% in size
Method in brief: (§3)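 Cells, 1,000 per well, plated 16 h, then exposed 48 h at 37 C to compounds. Viability by ATPlite luminescence after 15 min at room temperature.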

[14] = tested on: CAOV3; assay: as above; details: Gynecologic cancer cell panel viability, ATPlite luminescence, 48 h; series mostly up to 57.5 µM
Method in brief: as §3

[15] = tested on: CASKI; assay: as above; details: Gynecologic cancer cell panel viability, ATPlite luminescence, 48 h; series mostly up to 57.5 µM
Method in brief: as §3

[16] = tested on: Es-2; assay: as above; details: Gynecologic cancer cell panel viability, ATPlite luminescence, 48 h; series mostly up to 57.5 µM
Method in brief: as §3

[17] = tested on: HACAT; assay: qHTS assay to identify novel small-molecules to repurpose for Merkel cell carcinoma treatment (AID 1296009); details: MCC and control cell lines, CellTiter-Glo viability, 72 h; at 44.8 µM (top of the series) unless noted; also: nearly all actives have a fitted effect of over 60% in size; also: potency is read from the fitted curve at half-maximal effect
Method in brief: as §2

[18] = tested on: NIH3T3; assay: as above; details: MCC and control cell lines, CellTiter-Glo viability, 72 h; at 44.8 µM (top of the series) unless noted
Method in brief: as §2

[19] = tested on: CRL-7250; assay: as above; details: MCC and control cell lines, CellTiter-Glo viability, 72 h; at 44.8 µM (top of the series) unless noted
Method in brief: as §2
% is scaled to controls: 0 for no effect and ±100 for the full control effect.

CO[C@H]1CCC(O[C@H]2C[C@H]([C@]3(C)CC[C@]4(C[C@H](O)[C@@H](C)[C@@H]([C@@H](C)C=C(C)C(=O)[C@H](C)C[C@H](C)C(=O)O)O4)O3)O[C@]3(O[C@@H]([C@H]4O[C@@](O)(CO)[C@H](C)C[C@H]4C)C[C@H]3C)[C@H]2C)O[C@H]1C (stereo not given in full)
active: Potency [1] 1050 nM | Potency [2] 590 nM | Potency [4] 935 nM | Potency [5] 662 nM | Potency [6] 935 nM
inactive: max response [3] -21.4%

C[C@]12CC[C@@H]3[C@@H](CCC4=CC(=O)CC[C@@H]43)[C@@H]1CC[C@@H]2OC(=O)CCc1ccccc1
inactive: max response [1] 1.37% | outcome [2] | max response [3] -22.8% | max response [7] -6.38% | outcome [8] | Potency [9] | Potency [10] | Potency [4] | Potency [5] | Potency [11] | Potency [6]

C[C@@H]1O[C@@H](O[C@@H]2C=C3CC[C@@H]4[C@@H](CC[C@]5(C)[C@H](c6ccc(=O)oc6)CC[C@@]45O)[C@@]3(C)CC2)[C@H](O)[C@H](O)[C@H]1O
active: Potency [1] 11.8 nM | Potency [2] 16.6 nM | Potency [3] 46.9 nM | Potency [12] 26.4 nM | Potency [7] 3720 nM | Potency [9] 37.2 nM | Potency [4] 105 nM | Potency [5] 132 nM | Potency [6] 41.8 nM

S=C(NC1CCCCC1)N1CCC(c2cnc[nH]2)CC1
inactive: max response [1] -0.728% | max response [2] -0.423% | max response [3] -12.4% | max response [12] -10.7% | max response [7] -20.5% | Potency [13] | Potency [14] | Potency [15] | Potency [16]

CN[C@@H]1Cc2cccc3[nH]c(=O)n(c23)C1
inactive: max response [1] -16.3% | max response [2] -16.4% | max response [12] 9.87% | max response [7] 3.1% | Potency [9] | Potency [10] | Potency [4] | Potency [5] | Potency [11] | Potency [6]

Nc1c(Cl)c(Cl)c(Cl)c(Cl)c1Cl
inactive: max response [1] -6.12% | max response [2] -6.61% | max response [3] -3.9% | max response [12] -13% | max response [7] 2.9% | Potency [9] | Potency [10] | Potency [4] | Potency [5] | Potency [11] | Potency [6] | Potency [13] | Potency [15] | Potency [16]

CCNC(=O)C[C@@H]1N=C(c2ccc(Cl)cc2)c2cc(OC)ccc2-n2c(C)nnc21
inactive: max response [3] -10.8% | Potency [9] | Potency [13] | Potency [15]
active: Potency [1] 1.32 µM and 1.3 µM | Potency [2] 5170 nM | Potency [7] 1840 nM | Potency [5] 1660 nM | Potency [6] 5900 nM

CCN1CCN(C(=O)Cc2ccc(Nc3ncc(F)c(Nc4ccc(C(=O)Nc5ccccc5Cl)cc4)n3)cc2)CC1
inactive: Potency [10] | Potency [13] | Potency [15]
active: Potency [1] 26.4 µM and 16.4 µM | Potency [2] 3.72 µM and 2.59 µM | Potency [3] 8200 nM | Potency [12] 1840 nM | Potency [7] 20600 nM | Potency [5] 9350 nM

C=CC(=O)NCNC(=O)C=C
inactive: max response [1] -10.1% | outcome [2] | max response [3] -16.1% | max response [12] 1.85% | max response [7] -14.2% | outcome [8] inactive [at 92 µM] | Potency [9] | Potency [10] | Potency [4] | Potency [11] | Potency [13] | Potency [14] | Potency [15] | Potency [16]

NC1CC1c1ccccc1 (stereo not given)
inactive: max response [1] -3.17% | outcome [2] | max response [3] -2.49% | max response [12] 5.36% | max response [7] -3.94% | outcome [8] | Potency [9] | Potency [10] | Potency [4] | Potency [5] | Potency [11] | Potency [6]

Fc1cc(Br)ccc1CBr
inactive: max response [1] -5.31% | max response [2] -1.72% | outcome [3] | outcome [7] | outcome [17] | Potency [9] | Potency [10] | Potency [4] | Potency [5] | outcome [18] | Potency [11] | Potency [6] | Potency [13] | Potency [15] | Potency [16]

CC1=C(C(=O)O)N2C(=O)[C@@H](N)[C@H]2SC1
inactive: outcome [1] | outcome [2] | max response [3] 3.51% | outcome [7] | outcome [19] inactive [at 17.4 µM] | outcome [8] inactive [at 17.4 µM] | Potency [9] | Potency [4] | Potency [5] | outcome [18] inactive [at 17.4 µM] | Potency [11] | Potency [6] | Potency [13] | Potency [14] | Potency [15] | Potency [16]

C[C@@]12OC(=O)[C@]1([C@@H](O)[C@@H]1C=CCCC1)NC(=O)[C@H]2CCCl
active: Potency [1] 209 nM | Potency [2] 74.3 nM | Potency [3] 16600 nM | Potency [12] 418 nM | Potency [9] 3320 nM | Potency [10] 833 nM | Potency [4] 1180 nM | Potency [5] 526 nM | Potency [11] 1480 nM | Potency [6] 662 nM

CC[C@@]1(O)C(=O)OCc2c1cc1n(c2=O)Cc2cc3ccccc3nc2-1
active: Potency [1] 418 nM | Potency [2] 41.8 nM | Potency [3] 46.9 nM | Potency [12] 469 nM | Potency [7] 148 nM | Potency [9] 26.4 nM | Potency [10] 74.3 nM | Potency [4] 33.2 nM | Potency [5] 74.3 nM | Potency [11] 29.6 nM | Potency [6] 20.9 nM

O=C(N[C@@H](COc1ccc2[nH]c(=O)[nH]c2c1)c1ccccc1)c1cccn(Cc2ccc(F)c(F)c2)c1=O
inactive: max response [1] -47.2% | max response [2] -35.2% and -9.78% | max response [3] -18% | max response [12] -0.47% | max response [7] -25.3% | Potency [9] | Potency [10] | Potency [4] | Potency [5] | Potency [11] | Potency [6] | Potency [13] | Potency [15] | Potency [16]

CC(C)[C@]12O[C@@H]1[C@@H]1O[C@]13[C@]1(O[C@H]1C[C@@H]1C4=C(CC[C@@]13C)C(=O)OC4)[C@H]2O
inactive: max response [1] -124% | max response [2] -111% | max response [3] -144% | max response [7] -117% | Potency [9] | Potency [10] | Potency [4] | Potency [5] | Potency [11] | Potency [6]
active: Potency [12] 1 nM
